This note sets out measurements from PubChem BioAssay (Tox21).

Results filed as inconclusive are left out. A call without a number means that no potency is given here. Calls of active or inactive are those of the source. Calls come from the whole dose curve; as a rule, active = well fitted inhibition curve with a large enough effect in the signal ratio in the repeat runs, with a control signal flat; inconclusive = weak or mixed curves, or effect the other way; inactive = flat fitted curve, though single readings scatter; the % refers to the signal ratio.

Chain of D(2) dopamine receptor (Homo sapiens) (P14416 whole entry, looked up): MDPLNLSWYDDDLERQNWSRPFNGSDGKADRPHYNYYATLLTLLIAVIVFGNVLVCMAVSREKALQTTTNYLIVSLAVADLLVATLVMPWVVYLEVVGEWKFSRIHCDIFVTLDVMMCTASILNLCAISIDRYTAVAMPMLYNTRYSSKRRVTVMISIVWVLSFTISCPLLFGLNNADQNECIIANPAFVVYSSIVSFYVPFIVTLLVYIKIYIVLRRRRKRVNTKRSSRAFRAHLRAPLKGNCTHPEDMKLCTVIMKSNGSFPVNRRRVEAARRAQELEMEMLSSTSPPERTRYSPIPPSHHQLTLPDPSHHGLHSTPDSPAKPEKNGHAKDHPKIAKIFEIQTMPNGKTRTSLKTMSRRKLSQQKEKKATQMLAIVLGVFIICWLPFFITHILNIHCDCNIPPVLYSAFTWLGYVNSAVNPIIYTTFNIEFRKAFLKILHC

This assay has as its target D(2) dopamine receptor (Homo sapiens) (UniProt P14416). In words: Dopamine D2 receptor (DRD2) small molecule antagonists, cell-based qHTS assay (AID 1963595). The note with it: HEK293-DRD2 cAMP HTRF antagonist mode; series mostly up to 92.4 µM. The gist of the method:
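Antagonist mode in DRD2-HEK293 cells: after compound addition with 0.1 mM Ro20-1724, cells received quinpirole (12 nM) and NKH477 (200 nM) for 30 min at room temperature; HTRF cAMP read after 1 h detection.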
For orientation: Quantitative high-throughput screening tests each substance at several concentrations.
Consider `ClC(Cl)=C(c1ccc(Cl)cc1)c1ccc(Cl)cc1`, for which the Potency entry is “inactive”.
The entry for `ClCCN1CCOCC1` is “inactive”; for `C1CCC2CCCCC2C1` (stereo unspecified) it is “inactive”; for `CC12CC1(C)C(=O)N(c1cc(Cl)cc(Cl)c1)C2=O` (stereo unspecified) it is “inactive”.
`ClCc1cccnc1`: the Potency result is “inactive”.
As for `CNC(=O)O/N=C/C(C)(C)S(C)=O` (stereo unspecified), the Potency entry was “inactive”.
The value for `CN(C)C(=O)Nc1ccc(Cl)cc1` was “inactive”; that for `Cc1ccccc1CCl` was “inactive”.
With `CCOP(=S)(OCC)SCSc1cc(Cl)ccc1Cl`, the Potency result is “inactive”.
On to `Nc1c(Br)cc([N+](=O)[O-])cc1[N+](=O)[O-]`, for which the Potency result was “inactive”.
The entry for `COC[C@@H](NC(C)=O)C(=O)NCc1ccccc1` is “inactive”; for `COc1cc(OC)nc(NC(=O)NS(=O)(=O)c2ncccc2C(=O)N(C)C)n1` it is “inactive”.
For the compound `OCC(Br)CBr` (stereo unspecified), the Potency entry was “inactive”.
For `c1ccc(C2CO2)cc1` (stereo unspecified), the Potency result was “inactive”.
Take `CCN(C)N=O`: the Potency entry was “inactive”.
With `CCOP(OCC)OCC`, the Potency result was “inactive”.
For `CC(=O)C1CCOC1=O` (stereo unspecified), the Potency result was “inactive”.
The entry for `C#CCOC(=O)/C=C(C)/C=C/CC(C)CCCC(C)C` (stereo unspecified) is “inactive”; for `CCN(CC)C1CCCCC1` it is “inactive”; for `CCCCC(CC)COC(=O)c1ccc(C(=O)OCC(CC)CCCC)c(C(=O)OCC(CC)CCCC)c1` (stereo unspecified) it is “inactive”.
In the case of `O=C(CCl)CCl`, the Potency result is “inactive”.
On to `CCOc1cc(C=O)ccc1O`, for which the Potency entry was “inactive”.
Consider `Cl/C=C\CCl`, for which the Potency result was “inactive”.
Regarding `C=CC(=O)NC(C)(C)CC(C)=O`, the Potency entry is “inactive”.
For `Cc1ccc(N)cc1C`, the Potency result was “inactive”.
In the case of `CC(C)(Cl)Cl`, the Potency result was “inactive”.
As to `CCOS(C)(=O)=O`, the Potency result was “inactive”.
Turning to `O=C([O-])c1ccccn1.O=C([O-])c1ccccn1.O=C([O-])c1ccccn1.[Cr+3]`, the Potency result was “inactive”.
`BrCCc1ccccc1`: the Potency entry is “inactive”.
On to `COCC(=O)N(c1c(C)cccc1C)[C@H](C)C(=O)OC`, for which the Potency entry is “inactive”.
Consider `CN(C)C(=O)C(c1ccccc1)c1ccccc1`, for which the Potency entry was “inactive”.
Consider `CN(CCCC(=O)c1cccnc1)N=O`, for which the Potency result is “inactive”.
In the case of `COC(=O)[C@@H](N)CCCN/C(N)=N/[N+](=O)[O-]`, the Potency result was “inactive”.
Consider `CC[N+](=O)[O-]`, for which the Potency result is “inactive”.
On to `CCCCCCC1CCOC1=O` (stereo unspecified), for which the Potency result is “inactive”.
Consider `O=[N+]([O-])c1ccccc1O`, for which the Potency entry was “inactive”.
